Hits are enriched below; roughly 6.1% of the tested compounds scored in any of these assays.
S2 tox = viability counter-screen for ATXN expression inhibitors. S2 cells (HEK-293 line with an ATXN2-luciferase reporter) viability, CellTiter-Fluor protease fluorescence, 24 h. Potency, µM (top dose mostly 56.7 µM), most hits filed as cytotoxic. 400,000 compounds, 0.49% hits. AID 651635; also: nearly all actives have a fitted effect of over 40% in size
HepG2 tox-1 = kills HepG2 cells in TGF-b inhibitor counter-screen | AID 588856 | 410,000 compounds, 0.76% hits | HepG2 CAGA-GFP viability, ATP luminescence, 18 h | Potency, µM (top dose mostly 46.1 µM), for inactives: at the highest dose activity change, negative = cytotoxicity, hits mostly cytotoxic
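HepG2 CAGA-GFP cells (1000/well, DMEM with 1% FBS) received compound, then TGF-beta at 500 pg/mL final, and were incubated 18 hours at 37 degrees C. Viability was read by CellTiter-Glo luminescence. Media-only wells were set as complete cell-killing and DMSO as no toxicity.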
RORg inh = ROR gamma (mouse) transcription inhibition; AID 2551; Potency, µM (top dose mostly 53.6 µM), inactives show at the top dose activity change, negative = inhibition, hits mostly inhibitors; 310,000 compounds, 5.4% hits; Drosophila S2 Gal4-RORgamma UAS-luciferase reporter, 20 h; also: % is scaled to controls: 0 for no effect and ±100 for the full control effect; nearly all actives have a fitted effect of over 60% in size
Target sequence (P51450 whole entry, looked up, the tested form may be a part): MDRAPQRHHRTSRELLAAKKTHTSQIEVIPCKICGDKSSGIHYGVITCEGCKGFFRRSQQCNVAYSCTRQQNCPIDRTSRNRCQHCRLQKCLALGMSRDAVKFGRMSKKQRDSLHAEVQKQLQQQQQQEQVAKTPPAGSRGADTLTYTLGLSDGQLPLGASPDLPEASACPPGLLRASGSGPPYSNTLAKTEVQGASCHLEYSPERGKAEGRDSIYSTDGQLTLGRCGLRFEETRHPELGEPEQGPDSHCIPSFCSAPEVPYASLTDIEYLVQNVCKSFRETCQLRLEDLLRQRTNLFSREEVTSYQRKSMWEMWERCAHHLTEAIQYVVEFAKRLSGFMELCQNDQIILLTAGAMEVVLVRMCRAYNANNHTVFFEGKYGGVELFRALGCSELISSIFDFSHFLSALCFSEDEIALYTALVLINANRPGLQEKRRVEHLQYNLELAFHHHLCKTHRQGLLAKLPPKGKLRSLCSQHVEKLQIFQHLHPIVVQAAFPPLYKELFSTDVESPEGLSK
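Drosophila S2 cells stably expressing Gal4-DBD/mouse RORγ fusion under metallothionein promoter plus UAS-luciferase; compound 1 h, then 700 uM CuSO4 induction for 20 h at ambient temperature; inhibition read as reduced luminescence.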
Gal4-VP16 FLuc = Gal4-VP16 reporter inhibition counter-screen; Drosophila S2 Gal4-VP16 UAS-luciferase, luminescence, 20 h; Potency, µM (series often up to 53.6 µM), without a hit: at the top dose activity, negative = inhibition, hits mostly inhibitors; 310,000 compounds, 3.5% hits;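 also: Gal4-VP16 expression switched on by copper sulfate through the metallothionein promoter; % is scaled to controls: 0 for no effect and ±100 for the full control effect; nearly all actives have a fitted effect of over 50% in size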
TGFb inhibitor = inhibitors of TGF-b signaling; Potency, µM (series often up to 46.1 µM), inactives show at the top dose activity, negative = inhibition, most hits filed as inhibitors; 410,000 compounds, 1.2% hits; HepG2 CAGA-GFP TGF-b/SMAD3 reporter, GFP fluorescence, 18 h; TGF-beta stimulated, 500 pg/mL final; AID 588855; also: % is scaled to controls: 0 for no effect and ±100 for the full control effect; nearly all actives have a fitted effect of over 65% in size
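HEPG2 CAGA-GFP reporter cells (1000/well, DMEM with 1% FBS) received compounds, then recombinant TGF-beta at 500 pg/mL final for 18 hours at 37 degrees C. Per-cell GFP summed per well was normalised to unstimulated and stimulated DMSO controls before curve fitting.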
ATXN2 expr inh = ATXN2 expression inhibition; HEK-293 ATXN2-luciferase reporter, luminescence, 24 h; Potency, µM (doses to about 57 µM), for the others: top-dose activity change, negative = inhibition, actives largely listed as inhibitors; 360,000 compounds, 0.72% hits; also: % is scaled to controls: 0 for no effect and ±100 for the full control effect; nearly all actives have a fitted effect of over 55% in size
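ATXN2-luciferase reporter cells (luciferase flanked by upstream and downstream ATXN2 gene portions) were treated 24 h at 37 °C with compounds at up to 57 uM. SteadyGlo luminescence gave expression; GF-AFC fluorescence gave viability.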
TGFb CAGA inh = TGF-b pathway inhibition, cherry-pick retest; HepG2 CAGA-GFP TGF-b reporter, GFP fluorescence, 18 h; cells stimulated with TGF-beta, 500 pg/mL; 1,600 compounds, 63% hits; Potency, µM (series often up to 46.1 µM), inactives show top-dose activity, negative = inhibition, most hits filed as inhibitors; shares compounds with TGFb inhibitor; AID 720534; also: % is scaled to controls: 0 for no effect and ±100 for the full control effect; nearly all actives have a fitted effect of over 65% in size
HepG2 tox-2 = toxic to HepG2 cells in TGF-b counterscreen; shares compounds with TGFb inhibitor; HepG2 CAGA-GFP viability, ATP luminescence, 18 h; cells stimulated with TGF-beta, 500 pg/mL; Potency, µM (series often up to 46.1 µM), for the others: at the top dose activity, negative = cytotoxicity, actives largely listed as inhibitors; 1,600 compounds, 27% hits; AID 720535; also: % is scaled to controls: 0 for no effect and ±100 for the full control effect; nearly all actives have a fitted effect of over 70% in size
CCL64 TGFb inh = blocks TGF-b signaling in CCL64 reporter cells | Potency, µM (top dose mostly 46.1 µM), without a hit: top-dose activity, negative = inhibition, actives largely listed as inhibitors | AID 720536 | shares compounds with TGFb inhibitor | CCL64 CAGA-GFP reporter, TGF-b stimulated, GFP fluorescence, 18 h | 1,600 compounds, 41% hits; also: nearly all actives have a fitted effect of over 65% in size
TGFb COP inh = blocks TGF-b signaling in HepG2 COP reporter; shares compounds with TGFb inhibitor; HepG2 COP-GFP TGF-b reporter, GFP fluorescence, 18 h; cells stimulated by added recombinant TGF-beta; Potency, µM (titrated, usually from 46.1 µM), for inactives: top-dose activity, negative = inhibition, hits mostly inhibitors; 1,600 compounds, 3% hits; AID 720537; also: nearly all actives have a fitted effect of over 70% in size
The depositor's hits bear a star; i = inactive; ? = inconclusive; nt = no result shown; [ ] = another dose, or the depositor's remark. Calls follow the shape of the dose curve; as a rule, active = well fitted curve in the direction sought with a large enough effect; inconclusive = small, poorly fitted or top-dose-only effect, or another doubt; inactive = no such curve, though single readings can be large; an effect the other way counts as inactive or inconclusive. Potency is read from the fitted curve at half-maximal effect.

SMILES	S2 tox	HepG2 tox-1	RORg inh	Gal4-VP16 FLuc	TGFb inhibitor	ATXN2 expr inh	TGFb CAGA inh	HepG2 tox-2	CCL64 TGFb inh	TGFb COP inh
Cc1cc(S(=O)(=O)c2ccc(Cl)cc2)nc(S(=O)(=O)c2ccc(Cl)cc2)c1C#N	0.794µM*	-118.5%	nt	nt	7.08µM*	nt	5.8µM*	18.4µM*	1.84µM*	18.4µM*
COc1ccc(C2CC(c3ccccc3OC(C)=O)=NN2C(=O)/C=C/c2ccccc2)cc1OC (stereo not given)	i	-21.5%	7.7%	?	10µM*	-7.0%	18.4µM*	-24.9%	?	2.3%
CCOC(=O)[C@]1(C(NC(=O)OC)c2cccc(F)c2)CCCC1=O (stereo not given in full)	nt	nt	2.3%[10 µM]	-7.3%[10 µM]	nt	nt	nt	nt	nt	nt
O=C(O)c1cc(-c2ccc(-c3c(-c4ccc5c(c4)OCO5)noc3-c3ccsc3)cc2)nc2ccccc12	i	-23.4%	?	2.6%	?	35.9%	16.4µM*	?	18.4µM*	71.4%
CN1CCN(S(=O)(=O)c2ccc(Sc3nc4ccccc4[nH]3)c3nsnc23)CC1	i	1.0%	-12.8%	-2.1%	10µM*	7.8%	-19.5%	5.8%	6.1%	8.8%
O=[N+]([O-])c1c(NCCCO)cc(Sc2nc3ccccc3s2)c2nonc12	25.1µM*	-34.2%	15.5%	1.1%	17.8µM*	?	?	16.4µM*	6.51µM*	16.4µM*
c1ccc(CC[n+]2ccncc2)cc1	nt	-21.3%	nt	nt	-3.6%	nt	nt	nt	nt	nt
CCCCCCN1C[C@H](n2cc(-c3ccc(F)cc3)nn2)[C@@H](O)C[C@@H]1c1ccc(Cl)cc1	nt	11.2µM*	nt	nt	7.08µM*	31.6µM*	20.6µM*	?	18.4µM*	?
COc1ccc(Cl)cc1NC(=O)CCS(=O)(=O)c1nc(-c2cccs2)cc(C(F)(F)F)n1	nt	-101.4%	nt	nt	?	nt	nt	nt	nt	nt
O=S(=O)(Nc1cc(Sc2ncn[nH]2)c(O)c2ccccc12)c1ccccc1	?	3.55µM*	7.94µM*	7.08µM*	2.51µM*	?	7.31µM*	?	5.8µM*	?
COCCNC(=S)Nc1cccc2cnccc12	i	-0.9%	-1.7%	-13.4%	-9.7%	?	nt	nt	nt	nt
COCCn1c(SCc2nc3scc(-c4ccc(Cl)cc4)c3c(=O)[nH]2)nnc1-c1cccc(C)c1	?	-25.3%	?	-12.1%	10µM*	-23.1%	13µM*	?	?	32.3%
NC(=O)c1cc([N+](=O)[O-])c(Cl)cc1NCc1ccncc1	?	5.7%	nt	nt	?	-4.4%	18.4µM*	-27.6%	-8.7%	17.9%
Cc1ccc(NC(=O)CSc2nc3c(oc4ccccc43)c(=O)n2Cc2ccco2)cc1	i	-7.4%	nt	nt	6.4%	4.1%	nt	nt	nt	nt

Screening data (PubChem BioAssay)
